Pf growth 48h: P. falciparum growth inhibition at 48 hours (one generation) | Potency, µM (series often up to 28.7 µM), inactives show at the highest dose activity change, negative = inhibition, hits mostly inhibitors | 310,000 tested, 5.9% active | AID 504832 | P. falciparum luciferase growth in erythrocytes, 48 h; note: potency is the fitted concentration of half-maximal effect
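First compound was added to culture medium, then infected red cells at 0.1% parasitemia and 2% hematocrit (final). After incubation at 37 C under 5% CO2, luciferase detection reagent was dispensed and light output recorded.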
HCMV antiviral: human cytomegalovirus inhibition; AID 1259415; HFF cells, HCMV-luciferase reporter, 72 h; active compounds read low; activity change, negative = inhibition, % at 57.5 µM; 410,000 tested, 4.5% active; in the data active = activity change below about -60%; inconclusive = no clear call, values can overlap the other calls; inactive = above about -39%
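Screen run at 2 compound doses on HFFs infected with reporter HCMV, MOI 1 PFU/cell. Luciferase activity from cell lysates at 72 h post infection gave inhibition relative to buffer-only and Salinomycin wells.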
HCV inhibitor: inhibitors of hepatitis C virus infection; Potency, µM (doses to about 41.8 µM), for the others: top-dose activity change, negative = inhibition, hits mostly inhibitors; Huh7.5.1 HCVcc-Cre infection, luciferase reporter, 44 h; 340,000 tested, 3.4% active; note: potency is the fitted concentration of half-maximal effect
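A cell-based infection assay in which seeded cells (1,000 per well) receive test compound after 4 h, are inoculated with HCVcc-Cre at approximately 0.5 moi, and are incubated 44 h before luminescence detection.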
Pf growth 96h: inhibits malaria parasite growth, 96 h. P. falciparum luciferase reporter growth, 96 h. Potency, µM (titrated, usually from 28.7 µM), for the others: at the top dose activity change, negative = inhibition, hits mostly inhibitors. 320,000 tested, 6.9% active. AID 504834; note: potency is the fitted concentration of half-maximal effect
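Two parasite generations (96 h, 37 C, 5% CO2) of compound exposure in infected erythrocytes (0.05% parasitemia, 2% hematocrit). Luciferase-reporter P. falciparum; decreased luminescence indicates inhibited growth, aimed at apicoplast-acting delayed death.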
An asterisk follows results filed as active; u = inconclusive; x = no result shown. Compounds with a hit are over-represented: about 13% of the library has one in this group of screens. Unless noted, calls come from the whole dose curve; as a rule, active = well fitted inhibition curve with a large enough effect; inconclusive = small, poorly fitted or top-dose-only effect, or another doubt; inactive = no such curve, though single readings can be large or run the other way. % is set by controls: 0 for no effect and ±100 for the full control effect.

SMILES	Pf growth 48h	HCMV antiviral	HCV inhibitor	Pf growth 96h
Cc1cc(C)cc(N2Cc3ccccc3C2)c1	x	14.9	22.0%	4.15µM*
Cc1ccccc1C(=O)Nc1nc2nc(C)c(C)c(=O)n2[nH]1	x	73.3	x	x
Cc1ccc(NS(=O)(=O)c2ccc(N3C(=O)CCC3=O)cc2)cc1	x	-84.3*	21.5%	21.4%
O=C(c1cc(C(=O)NCc2ccccc2)c(=O)n(Cc2ccccc2)c1)c1cc(Br)ccc1O	1.47µM*	-13.6	u	0.415µM*
COc1cccc(/C=N/Nc2cc(Cl)nc(C)n2)c1O	u	54.0	0.1%	14.2%
CCOC(=O)c1c(NC(=S)Nc2ccc(OCC)cc2)sc2c1CCN(C)C2	8.28µM*	-9.0	u	3.7µM*
Cc1ccc2nc(-c3cccc(NC(=O)CSc4ccc(Cl)cc4)c3)oc2c1	x	55.6	x	x
Cc1ccc(NC(=O)Cc2nc(CSc3nnc(-c4ccc5c(c4)OCO5)o3)cs2)cc1	212.5%	107.9	u	3.7µM*
COc1ccc(N2CCN(C(=O)CN3C(=O)CSc4c3c(C)nn4-c3ccccc3)CC2)cc1	x	-0.8	x	x
CC(C)CS(=O)(=O)c1oc(-c2ccc(F)cc2)nc1S(=O)(=O)c1ccccc1	x	-99.8*	x	x
COc1ccc(/C(C)=N/NC(=O)c2ccccc2OCc2ccccc2)c(OC)c1	u	-33.2	-10.8%	19.3%
C[n+]1c2n(c3ccccc31)N=C(c1ccc(Cl)cc1)CS2	-23.1%	-96.0*	u	16.5%
CCOC(=O)N1CCN(C(=O)C2CCN(S(=O)(=O)c3ccc(OCC)cc3)CC2)CC1	0.0%	-2.8	-0.7%	43.6%
CCOc1ccc(S(=O)(=O)N2CCC(C(=O)N3CCN(Cc4ccccc4)CC3)CC2)cc1	9.28µM*	5.4	u	0.5%
COc1cc2c(cc1OC)-c1c(OC)c(OC)cc3c1C(C2)N(C)CC3 (stereo unspecified)	4.15µM*	27.9	-32.1%	126.4%
COc1cccc(CNC(=O)CSC2=Nc3ccccc3N=C(c3ccc(F)cc3)C2)c1	x	-24.8	x	x
COc1ccc(C2(c3ccc(OC)cc3)NC(=O)N(CC(=O)Nc3ccc(OC(F)F)cc3)C2=O)cc1	11.7µM*	12.0	12.6µM*	u
O=C1c2cccc3c(N4CCOCC4)c([N+](=O)[O-])cc(c23)C(=O)N1c1cccc2ccccc12	u	-3.1	-7.2%	10.4µM*
CCOc1ccc(/C=C/c2nc(C#N)c(N3CCCCC3)o2)cc1	x	-34.1	x	x
Cc1ccc(NC(=O)c2oc3ccc4c(c3c2C)C(=O)CC(C)(C)O4)c(C)c1	x	40.6	x	x
c1ccc(Nc2ccc(NCCc3c[nH]c4ccccc34)cc2)cc1	x	25.2	x	x
O=C(CCSCc1ccc(Cl)cc1)NC1CCCC1	u	-101.8*	7.6%	u
CCN(CC)C1CCS(=O)(=O)C1 (stereo unspecified)	37.3%	15.7	11.1%	0.185µM*
O=C(NCc1ccc(F)cc1)N1CCN(S(=O)(=O)c2ccccc2F)CC1	7.1%	-36.0	4.7%	-8.9%
CCc1ccccc1NC(=O)Cn1nc(-c2cc(C)ccc2C)c2c(c1=O)CCCC2	x	1.0	x	x
SMILES	Pf growth 48h	HCMV antiviral	HCV inhibitor	Pf growth 96h
Cc1cccc(NC(=O)Nc2nnc(N3CCCCC3C)s2)c1C (stereo unspecified)	x	47.1	9.0%	2.08µM*
COc1ccccc1C(=O)N(Cc1nc(-c2cccc(C)c2)no1)C(C)C	x	-11.7	x	x
OC[C@@H]1CCCN1Cc1cn(-c2ccccc2)nc1-c1ccc2c(c1)OCO2	13.1µM*	-38.3	-9.9%	356.8%
Cc1cccc(CNC(=O)C2CCN(S(=O)(=O)c3ccc4c(c3)CCCN4C(=O)C3CCC3)CC2)c1	x	-21.2	x	x
C=CC[C@H](CC(=O)N(CCO)Cc1ccccc1)C(=O)N[C@H](COC(=O)[C@H](CC=C)CC(=O)OC(C)(C)C)Cc1ccccc1	x	-27.4	11.2µM*	x
CC1CN(CC(=O)c2ccccc2Cl)CC(C)O1 (stereo unspecified)	28.4%	-61.4*	8.0%	53.9%
Nc1nc(NCc2ccccc2)nc(-c2ccccc2)n1	u	105.7	10µM*	x
CC1C/C(=N\NC(N)=S)c2cc(Cl)ccc2S1 (stereo unspecified)	u	-10.4	-19.4%	1.85µM*
Cc1cccc(NS(=O)(=O)c2ccc(NC(=O)N3CCCCC3)cc2)c1	-16.6%	32.9	x	-18.4%
O=C1NC(=O)N(c2ccccc2F)C(=O)/C1=C/c1ccc(Sc2nc3ccccc3[nH]2)o1	0.1%	-17.9	13.9%	83.5%
COC(=O)C1=C(c2ccc(OC)c(OC)c2)C[C@@H]2CC[C@H]1N2C(=O)N1CCC(C)CC1	31.4%	-7.1	-23.9%	u
O=C(Nc1ccccc1)N1c2ccccc2SC1c1ccco1 (stereo unspecified)	x	-0.4	x	x
COCCNC(=S)NCc1ccc2[nH]c3c(c2c1)CCCC3	3.2%	-72.6*	-26.0%	16.2%
Clc1ccc(C2=Nn3c(Cn4nnc5ccccc54)nnc3SC2)cc1	u	156.9	0.1%	-5.5%
CCOc1ccc(OCc2ccc(C(=O)NC(C)C)o2)cc1	u	26.0	u	11.7µM*
CCOc1ccc(NCc2nc3ccccc3n2CCOc2ccc(C)cc2)cc1	x	-25.0	x	x
CC(C)(C)n1nnnc1C(c1cccnc1)N1CCN(C2CCCCC2)CC1 (stereo unspecified)	12.1%	34.9	9.2%	-2.3%
COc1cc(Cl)c(C)cc1N1C(=O)CN(Cc2ccccc2)C1=S	u	-12.5	-16.8%	24.5%
O=C(NCc1ccco1)c1cnn2c(C(F)(F)F)cc(-c3ccccc3)nc12	13.1µM*	-18.1	u	-10.3%

Source: PubChem
